Measured values as given in the supplement of paper PMC10681739.

These sequences were tested against T1, ETS1 (UniProt P14921) (assay: TF binding intensity (PBM fluorescence), negative control probe (arbitrary fluorescence units); higher = stronger binding).
T1 sequence: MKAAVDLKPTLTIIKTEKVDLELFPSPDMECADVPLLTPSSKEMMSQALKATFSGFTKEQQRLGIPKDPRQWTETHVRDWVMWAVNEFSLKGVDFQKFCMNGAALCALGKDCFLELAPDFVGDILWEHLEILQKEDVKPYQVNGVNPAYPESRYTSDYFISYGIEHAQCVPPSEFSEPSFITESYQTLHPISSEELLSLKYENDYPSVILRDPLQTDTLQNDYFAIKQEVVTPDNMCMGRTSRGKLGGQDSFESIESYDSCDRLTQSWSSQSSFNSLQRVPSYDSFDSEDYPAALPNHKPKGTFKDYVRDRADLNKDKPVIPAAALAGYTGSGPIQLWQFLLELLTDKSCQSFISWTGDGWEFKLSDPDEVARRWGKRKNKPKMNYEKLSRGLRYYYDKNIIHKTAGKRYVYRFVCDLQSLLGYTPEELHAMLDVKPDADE
Procedure: (§1)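 gcPBM negative-control 36-bp genomic probes lacking TF binding sites. Each was incubated with recombinant human ETS1 or RUNX1 alone and detected by antibody fluorescence. Values are medians over replicate spots (4 spots for the ETS1-RUNX1 arrays, 3 for the ETS1-ETS1 array). The probes sit in constant array flanks that are not printed.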

In order of falling TF binding intensity:
1. CAACGCAGACTACTAACCACTAGAGAATCCCAAGGC (protein concentration 1 nM)  485
2. TTCTTTGACTCACTATGCGGGTTGGTACATCTGGGG (protein concentration 1 nM)  476
3. CCCAATCTGTAACAACCCACATCTGTTCCTTATTTG (protein concentration 1 nM)  466
4. CGGACTGGGAGTTTGACCGCGTTGACGACGGCTCGC (protein concentration 1 nM)  446
5. TGACTCTCCCCTCCATTCCCACCCCATACCCCCTTC (protein concentration 10 nM)  198
6. GACCACAGGGACCCATGCCAGTCAGATAAAAATAAC (protein concentration 10 nM)  141
7. AGGCCTCTGCTCTCCTGGAGCTCATGACAAGTAAAC (protein concentration 10 nM)  118
8. ACTGCTTTTTCACACAGCATCTTAATTGGCCTGTTT (protein concentration 10 nM)  118
9. AAACTAATCAGAATTTAACATCATACATAAATGGCA (protein concentration 10 nM)  116
10. CCTTGCCAATGTTTGTGTGGAGAGCACACGGGTGCT (protein concentration 10 nM)  116
11. ATTCTTCTAATAATCCAGTTTGAGTGGATCCTCTGT (protein concentration 10 nM)  112
12. GAGATGCAGCAGCGTCTCCCAGTCCTCACCGCGGCC (protein concentration 10 nM)  112
13. GGCGGCGCCGGCGGCTGCGGGGTTATCTCCGCGGCC (protein concentration 10 nM)  107
14. CTGAGAGCCAGGCCCGTTCCCTCTGAACCTCAGTTC (protein concentration 10 nM)  103
15. TAACAGGGAGATAAAACGGGTGAGAGCCCCCTAGGA (protein concentration 10 nM)  103

These sequences were tested against RUNX1 (UniProt Q01196) in the same assay as above.
Chain of RUNX1 (Q01196 whole entry): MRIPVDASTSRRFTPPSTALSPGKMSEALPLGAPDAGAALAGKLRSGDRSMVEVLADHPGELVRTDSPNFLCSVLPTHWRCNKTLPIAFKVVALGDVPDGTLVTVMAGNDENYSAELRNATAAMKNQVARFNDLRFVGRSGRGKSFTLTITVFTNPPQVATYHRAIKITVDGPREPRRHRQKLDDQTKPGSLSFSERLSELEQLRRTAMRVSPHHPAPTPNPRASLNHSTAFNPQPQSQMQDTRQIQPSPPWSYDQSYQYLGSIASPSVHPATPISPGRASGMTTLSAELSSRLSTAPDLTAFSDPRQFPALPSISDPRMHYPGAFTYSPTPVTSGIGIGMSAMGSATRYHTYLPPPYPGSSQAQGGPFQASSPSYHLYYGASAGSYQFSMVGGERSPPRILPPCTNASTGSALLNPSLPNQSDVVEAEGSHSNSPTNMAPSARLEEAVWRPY
Procedure: as §1

In order of falling TF binding intensity:
1. GGGAGAGATGGGGCGCGGAAGGAACGAGGCGGGACG (protein concentration 2 nM)  1350
2. CCTTTTTCGCCTCCTTTTCCTGCCCCAAGACTAGAG (protein concentration 2 nM)  1290
3. ACTACCCTCCGCCCTCTTCCGCCGCCGCCGCCGCCT (protein concentration 2 nM)  1200
4. AATTCTGGGGAGCGAAGGAAATTGGCTTTCGAGGCG (protein concentration 2 nM)  1200
5. CTCCCTTGCTCACAACTTCCTCTTGCTGTCTGCTTC (protein concentration 2 nM)  1170
6. GTCCCGCCTTCTCCGCTTCCGCCACCTCCTACTTAG (protein concentration 2 nM)  1160
7. CCTTTGAAAGAAAAAAGGAAGTGTTTGGACGACAGC (protein concentration 2 nM)  1150
8. ACCCCATTTCAGTCATTTCCTGCTGCAACTAAGTCA (protein concentration 2 nM)  1070
9. CTGATTCACTGCCCTCTTCCGCTCTGAGGCGTCGCC (protein concentration 2 nM)  1030
10. TGGGCGGGGAGAGGACGGAAGGAGTAGGCTTCGGGA (protein concentration 2 nM)  1020
11. CTTCTGTCTCCAAAACGGAAATAATAACTTGAGATT (protein concentration 2 nM)  989
12. GACGAGCCCGGTGGCAGGAAGTGACAGTGAGAAACT (protein concentration 2 nM)  965
13. TAACTCTTTGCTATCCTTCCGCTGAGCTTCATCTTC (protein concentration 2 nM)  963
14. TCCAGGGCCACCCCATTTCCTGCCCTCAGCACTTCG (protein concentration 2 nM)  929
15. ATGTGTGTGTTTTTCCTTCCGGTTGCTGTGAGGTGA (protein concentration 2 nM)  919
16. GAAGGGGTTTCAGGACGGAAGCAAACACATATTCAA (protein concentration 2 nM)  912
17. CGTCGCCCGGTCCCGGTTCCGGTCCGCGCTCCGGTC (protein concentration 2 nM)  910
18. GCGTACACCTGCCGCCGGAAGAAGAGCGACGGTCGC (protein concentration 2 nM)  909
19. TCTCGCCCCTCATCCCGGAAAGGAAGACTCTGAATG (protein concentration 2 nM)  891
20. GCAGTCAGCCCTTCCCTTCCTGTCCGTCAACTCCGG (protein concentration 2 nM)  875
21. ACAGCTGAATTCTCACTTCCTTCGTCTCTGAGCCTG (protein concentration 2 nM)  874
22. ACGGCAAGTAAAGTGTTTCCGGCTCAGGTGTCATGG (protein concentration 2 nM)  852
23. GGGTGCAGAAGCCAGCGGAAGCGGAGCGCTACAAGC (protein concentration 2 nM)  784
24. CGAGCTTAGAAGGCGCTTCCGATGGGCGGAGTTTAG (protein concentration 2 nM)  742
25. AGGAGTTTGCTCATCCTTCCGGATCCAAAGGCTGCG (protein concentration 2 nM)  712
